Bioassay records from PubChem BioAssay.
In the library only some 19% were active in any assay of this set; here they are far more common.
SARS PLpro yeast = qHTS of Yeast-based Assay for SARS-CoV PLP | S. cerevisiae expressing SARS-CoV PLpro, growth rescue | Potency, µM (doses to about 32.9 µM), actives largely listed as activators | 330,000 tested, 0.19% active; calls by dose curve; also: nearly all actives have a fitted effect of over 55% in size
Shiga inhibitor = A qHTS for Small Molecule Inhibitors of Shiga Toxin; 290,000 tested, 9.2% active; AID 2315, 2010; Vero cells, Shiga toxin protein synthesis inhibition reporter; inhibition, % at 38.7 µM; in the data active = inhibition mostly above about 28%, no sharp cut-off; inactive = mostly below about 43%
CHX counter = Cycloheximide Counterscreen for Small Molecule Inhibitors of Shiga Toxin; max response, %; 300,000 tested, 12% active; AID 2314, 2010; cell reporter, cycloheximide protein synthesis inhibition counterscreen; in the data active = max response mostly above about 13%, no sharp cut-off; inactive = mostly below about 14%; also: read at 38.3 µM for the half of the compounds with a filed dose
AMA1-RON2 inh = qHTS for Inhibitors of AMA1-RON; Towards Development of Antimalarial Drug Lead: Primary Screen; Plasmodium falciparum AMA1 (3D7) - RON2 peptide interaction; AlphaScreen AMA1-biotinylated RON2 peptide binding; Potency, µM (titrated, usually from 58.2 µM), actives largely listed as inhibitors; 360,000 tested, 0.2% active; also: nearly all actives have a fitted effect of over 45% in size
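AMA1 (3D7) with his tag at 25 nM final met compounds first, then biotinylated RON2 peptide at 25 nM; detection used donor plus acceptor beads, 10 µg/mL apiece, read by AlphaScreen after 30 min at room temperature.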
Pf growth 96h = Primary qHTS for delayed death inhibitors of the malarial parasite plastid, 96 hour incubation; Potency, µM (series often up to 28.7 µM), actives largely listed as inhibitors; 320,000 tested, 6.9% active; AID 504834, 2011; P. falciparum luciferase reporter growth, 96 h
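96 h incubation, 37 C, 5% CO2, of luciferase-reporter P. falciparum-infected RBCs (2% hematocrit, 0.05% parasitemia final) with test compounds; endpoint luminescence.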
Pf growth 48h = Primary qHTS for delayed death inhibitors of the malarial parasite plastid, 48 hour incubation | P. falciparum luciferase growth in erythrocytes, 48 h | Potency, µM (highest dose often 28.7 µM), usual class: inhibitors | 310,000 tested, 5.9% active | AID 504832, 2011
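Growth was read as firefly luciferase luminescence after a 48 h, 37 C, 5% CO2 exposure of compounds to reporter-bearing P. falciparum cultures (0.1% parasitemia, 2% hematocrit final) in Albumax-supplemented RPMI 1640.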
Each line names hits and unclear results; the compound was inactive in the other large screens. Unless noted, calls follow the shape of the dose curve; as a rule, active = well fitted curve in the direction sought with a large enough effect; inconclusive = small, poorly fitted or top-dose-only effect, or another doubt; inactive = no such curve, though single readings can be large; an effect the other way counts as inactive or inconclusive.

COc1cccc(OCCn2cc(C(C)=O)c3ccccc32)c1	Pf growth 96h inconclusive, Pf growth 48h 9.28µM (no result: Shiga inhibitor)
OCc1cc(C(O)CNCCCCCCOCCCCc2ccccc2)ccc1O (stereo unspecified)	Pf growth 96h 12µM, Pf growth 48h 13.1µM
COC(=O)c1ccc(SCC(=O)N2CCC(C)CC2)c([N+](=O)[O-])c1	Pf growth 96h inconclusive
COc1cccc(/C=C/C(=O)NCC2CCCCC2)c1	none (no result: SARS PLpro yeast, Shiga inhibitor, CHX counter, Pf growth 96h, Pf growth 48h)
C/C(=N\NC(=O)C1COc2ccccc2O1)c1ccccn1 (stereo unspecified)	CHX counter 16, Pf growth 96h 2.6µM, Pf growth 48h 2.6µM
O=C(NC1CCCC1)C(c1cccs1)N(Cc1ccco1)C(=O)Cn1nnc(-c2cccs2)n1 (stereo unspecified)	Pf growth 48h inconclusive
O=C(/C=C/c1ccc2ccccc2c1)c1ccoc1	Shiga inhibitor 53, CHX counter 34
CCOC(=O)C1CCCN(CCC(=O)Nc2ccccc2C)C1 (stereo unspecified)	none
Cc1cc(C=C2C(=O)N(C)C(=O)N(C)C2=O)c(C)n1-c1ccccc1	Shiga inhibitor 53, CHX counter 25, Pf growth 96h inconclusive
CC(C)(C)c1ccc(-c2nc3[nH]c(=O)cc(NC(=O)c4ccco4)n3n2)cc1	Pf growth 96h 4.1µM, Pf growth 48h 10µM
Cc1c(C(=O)N2CCC(N3CCSCC3)CC2)oc2c(F)cccc12	CHX counter 23, Pf growth 96h inconclusive
O=C(Nc1ccccc1)N1CCC2(CC1)OCCO2	Pf growth 96h inconclusive
CNC[C@H]1Oc2c(NC(=O)C3CC3)cccc2C(=O)N([C@H](C)CO)C[C@@H]1C	none (no result: Shiga inhibitor, CHX counter, Pf growth 96h, Pf growth 48h)
COc1ccc(-c2cc(C(=O)Nc3ccc(S(=O)(=O)Nc4onc(C)c4C)cc3)c3ccccc3n2)cc1	Pf growth 96h inconclusive, Pf growth 48h 12µM
CC(C)n1ncc2c(C(=O)N3CCN(c4ccccc4)CC3)cc(-c3ccccc3)nc21	Pf growth 96h inconclusive, Pf growth 48h inconclusive (no result: Shiga inhibitor, CHX counter)
COc1ccc(CCNC(=O)c2ccc(OC)c(OC)c2)cc1OC	none
COc1ccccc1N(CC(O)COc1ccc(C)cc1)S(=O)(=O)c1ccccc1 (stereo unspecified)	Pf growth 96h 2.1µM, Pf growth 48h inconclusive
O=C1C2CCCCN2C(=O)N1CCCCN1CCN(c2cccc(Br)c2)CC1 (stereo unspecified)	Pf growth 96h inconclusive
Nc1nonc1C(=O)NCCNCc1ccccc1OCc1ccccc1F	none
Cc1c(NC(=O)c2cc(-n3cnnc3)ccc2Cl)cccc1-c1nc2ccccc2s1	Shiga inhibitor 37, CHX counter 23
CCOC(=O)C1=C(c2ccccc2)NC(SCC)=C(C#N)C1c1cccnc1 (stereo unspecified)	Pf growth 96h 8.3µM, Pf growth 48h inconclusive
CCN(CC)S(=O)(=O)c1ccc(N2CCOCC2)c(NC(=O)Cc2cccc3ccccc23)c1	Pf growth 96h 3.7µM, Pf growth 48h 13.1µM
CC1(C)CC(=O)C=C(NNC(=O)c2ccccc2)C1	Shiga inhibitor active, CHX counter 24, Pf growth 96h inconclusive
CCCc1nc2c(sc3nc4c(cc32)COC(C)(C)C4)c(=O)n1Cc1ccco1	none (no result: Pf growth 96h)
O=C(Cc1ccc(F)cc1)Nc1nc(-c2ccc(F)c(F)c2)cs1	Pf growth 96h inconclusive
Nn1c(SCC(=O)Nc2ccc(F)c(F)c2)nnc1C1CCCCC1	Pf growth 96h 12µM
C/C(=N/NC(=O)c1ccoc1C)c1ccc(N2CCOCC2)cc1	Shiga inhibitor 115, CHX counter 62
OCc1ccc2c(c1)c(-c1ccc3c(c1)OCCO3)c(-c1ccccc1)n2-c1ccccc1	AMA1-RON2 inh inconclusive, Pf growth 96h 4.65µM, Pf growth 48h inconclusive (no result: Shiga inhibitor, CHX counter)
COc1cc2ccccc2cc1C(=O)Nc1ccccc1Cl	Shiga inhibitor 71, CHX counter 86, Pf growth 48h inconclusive
C=CC#CC1(O)CC(C)N(C)CC1C (stereo unspecified)	none
CCCCNC(=O)c1cccc2c(=O)c(C)c(-c3ccccc3)oc12	Pf growth 96h inconclusive
CC(C)(C)NC[C@H](O)CSc1nc(-c2ccc(C(N)=O)s2)cs1	Pf growth 96h 11µM, Pf growth 48h inconclusive (no result: SARS PLpro yeast, Shiga inhibitor, CHX counter, AMA1-RON2 inh)
Cc1ccccc1OCc1nc(C#N)c(N2CCCC2)o1	Pf growth 48h inconclusive
COc1ccc(NC(=S)N/N=C/c2cccn2Cc2ccccc2F)cc1	Pf growth 48h inconclusive
CCN(CC)S(=O)(=O)c1ccc(O)c(NC(=O)c2cc(-c3cc(OC)c(OC)c(OC)c3)nc3ccccc23)c1	AMA1-RON2 inh inconclusive, Pf growth 96h 1.2µM, Pf growth 48h inconclusive
Cc1ccc(-c2nc(N/N=C/c3cccc([N+](=O)[O-])c3)c3ccccc3n2)cc1	none
CN(Cc1ccncc1)C(=O)[C@@H]1CCCN1C(=O)[C@@H]1CCCN1	none (no result: SARS PLpro yeast, Shiga inhibitor, CHX counter, Pf growth 96h, Pf growth 48h)
Cc1cccnc1NC(=O)CNC(=O)c1cccs1	none (no result: Shiga inhibitor, CHX counter)
CCc1nc(SCC(=O)N2CCCC2)c2c(=O)n(C)c(=O)n(C)c2n1	none
CC(=O)Nc1ccc(NC(=O)C2C3CCC(C3)C2C(=O)O)cc1 (stereo unspecified)	none
CCN(CC)c1ccc(C2Nc3cccc4cccc(c34)N2)c(O)c1	Shiga inhibitor 51, CHX counter 27, Pf growth 48h 3.7µM
COc1ccc(S(=O)(=O)Nc2cc(C)on2)cc1	none
CCC(=O)O[C@@H]1CC(=O)O[C@H](C)CC=CC=C[C@@H](O)[C@H](C)C[C@H](CC=O)[C@H](O[C@H]2O[C@H](C)[C@@H](O[C@H]3C[C@@](C)(O)[C@@H](OC(=O)CC)[C@H](C)O3)[C@H](N(C)C)[C@H]2O)[C@H]1OC	Pf growth 96h 0.83µM, Pf growth 48h inconclusive (no result: AMA1-RON2 inh)
C=CC(=O)Nc1ccc(N(C)c2ccnc(Nc3ccc(N4CCN(C)CC4)cc3)n2)cc1	AMA1-RON2 inh inconclusive (no result: Shiga inhibitor, CHX counter, Pf growth 96h, Pf growth 48h)
COc1ccc(-c2cc(-c3ccccc3)nc(Cl)n2)cc1OC	CHX counter 14, Pf growth 96h inconclusive
CC(C)(C)c1ccc2c(c1)OC(C(=O)N/N=C/c1ccc([N+](=O)[O-])o1)CO2 (stereo unspecified)	Pf growth 96h 2.94µM, Pf growth 48h inconclusive
O=C(CC(c1ccccc1)c1cc(Cl)ccc1O)N1CCOCC1 (stereo unspecified)	none
CCN1CCN(C(=O)Cn2cnc3sc(C)c(S(=O)(=O)N4CCN(c5ncccn5)CC4)c3c2=O)CC1	none
COC(=O)c1ccc(COc2ccccc2/C=C(\C#N)C(=O)Nc2c(C)cccc2C)cc1	Pf growth 96h 13µM, Pf growth 48h inconclusive
O=C(O)c1ccc(/C=N\Nc2ccc(S(=O)(=O)N3CCOCC3)cc2[N+](=O)[O-])cc1	Pf growth 48h inconclusive
Cc1ccc(CN(C(=O)c2cccs2)C2CCS(=O)(=O)C2)cc1 (stereo unspecified)	Pf growth 48h inconclusive
Cc1ccc(OCCCC(=O)N(C)CC(=O)Nc2c(C)cccc2C)cc1	none (no result: SARS PLpro yeast, Shiga inhibitor, CHX counter, Pf growth 96h, Pf growth 48h)
COc1ccccc1CN1C[C@@H]2C[C@@H](c3ccc(C)c(C)c3)N3CCC[C@@]23C1=O	Pf growth 96h 10µM, Pf growth 48h inconclusive
CC1=NN(C(N)=S)C(=O)C1N=Nc1cccc2ccccc12 (stereo unspecified)	none (no result: AMA1-RON2 inh)
